The values that follow come from publication PMC4552634, “A New Set of Chemical Starting Points with Plasmodium falciparum Transmission-Blocking Potential for Antimalarial Drug Discovery” (PLoS ONE, 2015).

The campaign covered roughly 13,000 compounds. About 3,200 (25%) showed an effect of 50% or more. The list shows a part of the results.

The subject of this assay is P. falciparum stage V gametocytes. Set-up: BacTiter-Glo ATP luminescence viability of purified stage V gametocytes in 384-well plates, per cent inhibition versus DMSO. Particulars: 48 h, 5 µM; inhibitor.
What is called % Inhibition is the change of the read-out against control, counted positive when it falls. Take `COc1cc(N)cc2sc(N)nc12` [TCMDC-124235]: the “% Inhibition” value is -47.26%.

Take `O=S(=O)(Nc1cccc(CCN2CCC(N3CCCCC3)CC2)c1)c1cccc2ccccc12` [TCMDC-134069]: the “% Inhibition” value was 73%.

On to `O=C(Nc1cccc(CN2CCCN(Cc3ccc(O)cc3)CC2)c1)c1ccc2ccccc2n1` [TCMDC-141860], for which the “% Inhibition” value was found to be 34.74%.

In the case of `CCN(CCC1(c2ccc(Cl)c(Cl)c2)CN(C(=O)c2cc(OC)c(OC)c(OC)c2)CCO1)C1CC2c3ccccc3CC21` (centres unmarked) [TCMDC-135570], the “% Inhibition” value is given as -88.52%.

Consider `O=C(/C=C/c1ccc(Cl)c(Cl)c1)NCCCCCN1CC[C@H](NC(=O)Nc2ccc(Oc3ccccc3)cc2)C1` [TCMDC-139512], for which the “% Inhibition” value was found to be 98.95%.

In the case of `CCOC(=O)c1cn(CC)c2cc(N3CCCCC3)c(F)cc2c1=O` [TCMDC-124156], the “% Inhibition” value is recorded as 35.74%.

Consider `Cc1cc(Cl)ccc1NC(=O)Nc1ccc2nccc(N3CCN(C)CC3)c2c1` [TCMDC-139357], for which the “% Inhibition” value is on record as 8.372%.

As to `O=S(=O)(c1cc(Cl)ccc1Cl)N1CCCCC(c2ccc(C(F)(F)F)cc2)=N1` [TCMDC-134538], the “% Inhibition” value is reported as -6.074%.

For `O=C1OC2(CN1CC1CCN(Cc3ccc(O)c(Cl)c3)CC1)c1ccccc1-c1ccccc12` [TCMDC-136071], the “% Inhibition” value is 20.11%.

In the case of `CCn1ccc2c(N3CCCC3=O)cc(C(=O)N[C@@H](Cc3ccccc3)[C@H](O)CNCc3cccc(OC)c3)cc21` [TCMDC-134129], the “% Inhibition” value is listed as 8.959%.

Turning to `CC(C)[C@H](NC(=O)c1ccc(O)c(-c2cccc(C(F)(F)F)c2)c1)C(=O)NCCN1CCCCC1` [TCMDC-140815], the “% Inhibition” value is listed as 44.47%.

For `Cc1cc(-c2cccc(CNC3CCN(C)CC3)c2)ccc1S(=O)(=O)NCc1ccccc1` [TCMDC-132379], the “% Inhibition” value stood at 41.73%.

As for `O=C(NC(NC(=S)Nc1ccc([N+](=O)[O-])cc1)C(Cl)(Cl)Cl)c1cccc(Cl)c1` (centres unmarked) [TCMDC-124130], the “% Inhibition” value is on record as -46.64%.

Regarding `CN1CCN(CCCCCCNc2c3ccccc3nc3ccccc23)CC1` [TCMDC-137542], the “% Inhibition” value came out at 98.34%.

Turning to `CN(C)CC(O)C(c1ccccc1)c1ccc(Cl)cc1` (centres unmarked) [TCMDC-131413], the “% Inhibition” value was 8.677%.

In the case of `O=C(O)C(F)(F)F.c1ccc(CNCc2cccc(-c3ccc(-c4nc5ccccc5[nH]4)s3)c2)cc1` [TCMDC-132714], the “% Inhibition” value is recorded as 15.98%.

For `Cc1ccc(S(C)(=O)=O)cc1/C=C/C(=O)O` [TCMDC-139220], the “% Inhibition” value is on record as 3.947%.

Turning to `O=C(/C=C/c1ccc(Cl)c(Cl)c1)NCCCCCN1CCC(NC(=S)Nc2ccc(Cl)c(Cl)c2)CC1` [TCMDC-135903], the “% Inhibition” value is -7.54%.

On to `Cc1cccc2nc(-c3cccc(-c4ccc(CNCCNC(=O)c5ccnn5C)cc4)c3)[nH]c12.O=C(O)C(F)(F)F` [TCMDC-133007], for which the “% Inhibition” value is reported as 31.89%.

Regarding `Cc1ccccc1CN1CCCN(Cc2ccc(C(=O)Nc3ccc(C(C)(C)C)cc3)cc2)CC1` [TCMDC-136429], the “% Inhibition” value came to -4.144%.

As for `CC(=O)Nc1ccc(CN2CCC(N(C)c3cc(NC(=O)c4cccc(F)c4)ccn3)CC2)cc1` [TCMDC-134981], the “% Inhibition” value stood at -20.16%.

On to `Cc1cc2ccc(CNCCc3ccccc3Br)cc2nc1N` [TCMDC-138094], for which the “% Inhibition” value worked out at 34.17%.

As to `COc1cc(CCCON2C(N)=NC(N)=NC2(C)C)cc(OC)c1OC` [TCMDC-131726], the “% Inhibition” value is 7.417%.

Consider `NS(=O)(=O)c1ccc(CNc2ccc3ncc(-c4ccc(OC(F)(F)F)cc4)n3n2)cc1` [TCMDC-136685], for which the “% Inhibition” value is given as 61.81%.

With `CC(C)(C)C(=O)N1CCN(c2ccc([N+](=O)[O-])c(NC3CC3)c2)CC1` [TCMDC-123687], the “% Inhibition” value was 84.84%.

As for `CCc1cn2c3c(cc(C(=O)N[C@@H](Cc4ccccc4)[C@H](O)CNC4CCC4)cc13)N(C)S(=O)(=O)CC2` [TCMDC-135674], the “% Inhibition” value was found to be 32.1%.

For the compound `O=C(c1ccc(F)c(F)c1)N1CCOC(CCN2CCC(c3ccccc3)CC2)(c2ccc(Cl)c(Cl)c2)C1` (centres unmarked) [TCMDC-135337], the “% Inhibition” value is reported as -91.33%.

Regarding `CCCCOC(=O)NCCCC[C@H](NC(=O)OC(C)(C)C)C(=O)N[C@H](C(=O)OC(c1ccccc1)c1ccccc1)[C@H]1O[C@@H](n2ccc(=O)[nH]c2=O)[C@@H]2OC(C)(C)O[C@@H]21` [TCMDC-131947], the “% Inhibition” value is listed as 9.174%.

Turning to `Cc1cc(NC(=O)Nc2ccc(C(C)C)cc2)c2ccccc2n1` [TCMDC-139826], the “% Inhibition” value is listed as 6.688%.

On to `Cc1cc(N(C)C)nc(Nc2ccc(NC(=O)c3ccc(Br)o3)cc2)n1` [TCMDC-124972], for which the “% Inhibition” value was found to be -1.025%.

For the compound `Cn1c(NC(=O)C2CCCN(C(=O)c3ccc(O)c(-c4ccc(Cl)c(Cl)c4)c3)C2)nc2ccccc21` (centres unmarked) [TCMDC-140896], the “% Inhibition” value is reported as 30.61%.

Turning to `CC(=O)c1ccccc1C(=O)N1CCOc2ccc(C(O)C(c3ccccc3)c3ccccc3)cc2C1` (centres unmarked) [TCMDC-124667], the “% Inhibition” value is on record as -12.26%.

As to `Cn1ccnc1CCC(=O)Nc1ccc(Cl)cc1C(=O)Nc1ccc(Cl)cc1` [TCMDC-136703], the “% Inhibition” value is on record as 12.32%.

As to `CCNC(=O)c1ccc2c(c1)c(C)c(C)n2Cc1ccc(F)cc1` [TCMDC-124754], the “% Inhibition” value was determined as 32.09%.

Consider `COc1ccccc1N1CCN(CCCCNC(=O)c2ccc(NC(=O)c3cc4ccccc4o3)cc2)CC1` [TCMDC-138115], for which the “% Inhibition” value turned out to be -10.75%.

With `COc1ccc(CNc2ccnc3cc(OC)ccc23)cc1` [TCMDC-139267], the “% Inhibition” value is reported as 1.914%.

Consider `Cl.c1ccc2c(Nc3ccc(Oc4ccc(Nc5c6ccccc6nc6ccccc56)cc4)cc3)c3ccccc3nc2c1` [TCMDC-124284], for which the “% Inhibition” value is 101.1%.

As to `COc1ccc(-c2cc(C(=O)N3CCc4ccccc43)c3ccccc3n2)cc1OC` [TCMDC-123715], the “% Inhibition” value is on record as -27.24%.

On to `CNC(=O)c1cc(S(=O)(=O)N2CCN(c3ccccn3)CC2)c(C)s1` [TCMDC-124846], for which the “% Inhibition” value was found to be 34.83%.

As to `CCCCCCNc1c2ccccc2nc2ccccc12` [TCMDC-123957], the “% Inhibition” value is -50.01%.

For the compound `CCN(CC)CCCNCc1ccc(-c2ccc(C(F)(F)F)cc2)cc1` [TCMDC-141087], the “% Inhibition” value is listed as 65.86%.

As for `Cc1ccc(NC(=O)NC2CCN(c3ccnc4ccccc34)CC2)cc1` [TCMDC-133588], the “% Inhibition” value came to 13.19%.

On to `CC1(C)CCC(C)(C)c2c1ccc(C1CCN(CCCCNC(=O)c3ccc(-c4ccc(C#N)cc4)cc3)CC1)c2OCC(N)=O` [TCMDC-135627], for which the “% Inhibition” value was found to be 76.03%.

In the case of `CCCCOc1ccc(C(O)C(CN2CCCCC2)c2ccccc2)cc1` (stereo not drawn) [TCMDC-124252], the “% Inhibition” value is recorded as 4.712%.

As for `N#Cc1ccccc1S(=O)(=O)N1CCCC(CNC(=O)[C@H](CC2CCCCC2)NC(=O)c2cc3ccccc3s2)C1` (stereo partly drawn) [TCMDC-136558], the “% Inhibition” value is listed as -3.694%.

Turning to `Cc1ccc(-n2c(Sc3ncnc4sccc34)nnc2N2CCCC2)cc1` [TCMDC-125247], the “% Inhibition” value was 65.97%.

Take `CO/C(=C\C=C\c1cc2cc(Cl)c(Cl)cc2[nH]1)C(=O)NCCCN1CCN(Cc2ccccc2)CC1` [TCMDC-139257]: the “% Inhibition” value is on record as -24.43%.

Regarding `O=[N+]([O-])c1ccc(-n2nc(Cc3ccccc3)n(Cc3cccc(F)c3)c2=S)c(C(F)(F)F)c1` [TCMDC-135486], the “% Inhibition” value turned out to be 73.39%.

For the compound `NOCCCCOc1ccc(Br)cc1` [TCMDC-131760], the “% Inhibition” value turned out to be 15.82%.

Regarding `CNCCNCc1cccc(-c2ccc(-c3nc4cc(C(F)(F)F)ccc4[nH]3)s2)c1.O=C(O)C(F)(F)F` [TCMDC-132830], the “% Inhibition” value is 50.68%.

Consider `CCc1cc(NCc2ccncc2)nc(Nc2ccc(F)cc2)n1` [TCMDC-134015], for which the “% Inhibition” value was 15.5%.

`Cn1cc(CN2CCCC(COC(c3ccc(F)cc3)c3ccc(F)cc3)C2)cn1` (centres unmarked) [TCMDC-136043]: the “% Inhibition” value was found to be -3.69%.

On to `O=C(COc1cnc2ccccc2n1)Nc1ccccc1Sc1ccc(Cl)cc1` [TCMDC-124892], for which the “% Inhibition” value is on record as 99.33%.

Consider `N#Cc1cccc(-c2nc(NCc3cccc(C(F)(F)F)c3)nn2-c2cccc(C(F)(F)F)c2)c1` [TCMDC-133548], for which the “% Inhibition” value was -85.5%.

Regarding `CCCCCN1CCCC(NS(=O)(=O)c2cccc(C(=O)Nc3cccc(C(F)(F)F)c3)c2)C1` (centres unmarked) [TCMDC-132768], the “% Inhibition” value is listed as 75.62%.

Consider `Fc1ccc2[nH]c(-c3cccc(-c4ccc(CNCC5CCCO5)cc4)c3)nc2c1.O=C(O)C(F)(F)F` (centres unmarked) [TCMDC-133105], for which the “% Inhibition” value was found to be -0.6383%.

As for `c1ccc(CN2CCC(NCc3ccccc3-c3ccc(CNC4CCCC4)cc3)CC2)cc1` [TCMDC-140473], the “% Inhibition” value is on record as 106.4%.

On to `CCCCCCCCCn1c(NCc2cc(Cl)ccc2O)nc2ccccc21` [TCMDC-123817], for which the “% Inhibition” value was found to be -10.34%.

In the case of `Nc1cc(-c2ccc3c(N)nccc3c2)ccc1Cl` [TCMDC-136895], the “% Inhibition” value was -23.38%.

In the case of `O=C(Nc1ccc(Oc2ccccc2)cc1)N(CCN1CCCC1)Cc1ccc(-c2ccc(CN3CCNCC3)cc2)cc1` [TCMDC-139652], the “% Inhibition” value turned out to be 103.6%.

On to `COc1ccc2ccccc2c1C=NNc1ccnc2cc(Cl)ccc12` [TCMDC-123949], for which the “% Inhibition” value was -70.44%.

Take `CCN1CCN(c2cc(C)c3cc(NC(=O)c4cccc(C(F)(F)F)c4)ccc3n2)CC1` [TCMDC-125572]: the “% Inhibition” value is on record as -33.11%.

Regarding `CC(=O)NCCNCc1cccc(C(=O)NCc2cccc(C(F)(F)F)c2)c1` [TCMDC-140900], the “% Inhibition” value is 22.07%.

`OC(CNCCCc1ccccc1)c1cc(OCc2ccccc2)cc(OCc2ccccc2)c1` (centres unmarked) [TCMDC-132033]: the “% Inhibition” value is reported as 38.73%.

In the case of `COCCNC(=O)C1CCN(C(c2ccc(Cl)cc2)c2ccc(Cl)cc2)CC1` [TCMDC-135519], the “% Inhibition” value amounted to -9.136%.

For the compound `N#Cc1ccc(CN2CCC(Oc3ccc(NC(=O)c4cccs4)cc3Cl)CC2)cc1` [TCMDC-133955], the “% Inhibition” value is on record as 10.06%.

`CC(C)Cc1nc(N)nc(N)c1-c1ccc(Cl)cc1` [TCMDC-137932]: the “% Inhibition” value is recorded as 19.17%.

On to `O=S(=O)(NCCN1CCCC1)c1ccc(-c2cccc(CNC3Cc4ccccc4C3)c2)cc1` [TCMDC-132215], for which the “% Inhibition” value came out at 70.89%.

Regarding `Cc1ccc(Cc2cccc3nc(N)nc(N)c23)cc1` [TCMDC-137730], the “% Inhibition” value turned out to be -6.399%.

As to `N#Cc1cc(C(=O)c2cc(Br)ccc2O)cn(C2CCCCC2)c1=O` [TCMDC-123629], the “% Inhibition” value was -45.84%.

Consider `COc1coc(C(=O)NC2CCN(CC3(c4ccc(Cl)cc4)CCC3)CC2)c1OC` [TCMDC-124835], for which the “% Inhibition” value was 70.44%.
